Source: PubChem (National Center for Advancing Translational Sciences (NCATS))
An excerpt weighted towards active compounds, which were near 2.4% of everything screened.
GLP1R ag – qHTS of GLP-1 Receptor Agonists; HEK293 GLP-1R CRE-luciferase, luminescence, 4-6 h; cells express a hypersensitive GLP-1R form; Potency, µM (highest dose often 45.6 µM), inactives show at the top dose activation, hits mostly activators; actives 0.007% (n = 380,000); AID 624172, 2012; further: potency means the concentration at half of the fitted maximal effect; % of control where 0% means no effect
Target sequence (P43220 whole entry, looked up): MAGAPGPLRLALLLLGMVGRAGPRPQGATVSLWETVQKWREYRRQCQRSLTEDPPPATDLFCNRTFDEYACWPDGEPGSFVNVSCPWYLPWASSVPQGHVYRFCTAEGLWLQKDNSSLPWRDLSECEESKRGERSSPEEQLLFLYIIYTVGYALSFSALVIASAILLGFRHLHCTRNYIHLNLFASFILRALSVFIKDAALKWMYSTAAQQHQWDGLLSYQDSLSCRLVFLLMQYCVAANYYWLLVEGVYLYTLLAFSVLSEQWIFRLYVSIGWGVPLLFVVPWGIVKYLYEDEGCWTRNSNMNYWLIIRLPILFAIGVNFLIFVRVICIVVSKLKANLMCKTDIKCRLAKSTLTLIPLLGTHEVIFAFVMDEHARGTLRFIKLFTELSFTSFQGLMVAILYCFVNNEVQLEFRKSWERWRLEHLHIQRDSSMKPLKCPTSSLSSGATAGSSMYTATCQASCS
TRHR PAM – qHTS for Small Molecule Agonists and Allosteric Enhancers of Human TRH Receptor: Primary Screen for Enhancers; Thyrotropin-releasing hormone receptor (Homo sapiens), P34981; TRHR cells, fluo-8 calcium fluorescence, EC20 TRH enhancement; enhancement, % at 2 µM; actives 0.66% (n = 360,000); in the data active means enhancement above about 30%; further: 0% is about no effect
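TRHR-expressing cells loaded with fluo-8 calcium dye were read kinetically (ex 480/em 530) during compound addition, then stimulated with an EC20 of TRH (10 nM final). Enhancement of the Gq-mediated intracellular calcium response was scored.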
PTHR1 agonist – qHTS for PTHR1 Agonists: Primary Screen; AID 743266, 2014; HEK293 GP2 PTHR1 cells, GloSensor cAMP luminescence, 1 h; actives 0.075% (n = 410,000); Potency, µM (doses to about 115 µM), for inactives: top-dose activation, hits mostly activators; further: potency means the concentration at half of the fitted maximal effect; nearly all actives have a fitted effect of over 55% in size
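HEK-293-derived GP2 cells expressing PTHR1 and a GloSensor cAMP reporter, 3,000/well, plated overnight, given luciferin plus IBMX (each 0.5 mM as added) for 1 h at 37 °C, then compound for 1 h at 37 °C. Luminescence was read after 15 min at room temperature.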
TRHR agonist – qHTS for Small Molecule Agonists and Allosteric Enhancers of Human TRH Receptor: Primary Screen for Agonists | Thyrotropin-releasing hormone receptor (Homo sapiens), P34981 | TRHR cells, calcium flux fluo-8, FDSS agonist mode | activation, % at 2 µM | actives 0.18% (n = 360,000) | AID 493084, 2011; in the data active means activation above about 30%; further: 0% is about no effect
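TRHR-expressing cells, plated overnight in medium with 10% serum, were loaded with fluo-8 calcium dye at room temperature. After a 10 s baseline, library compound was pin-added and calcium release was recorded kinetically (ex 480/em 530) as agonist response.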
GLP1R cytotox – qHTS of GLP-1 Receptor Inverse Agonists: Cytotox Screen; HEK293 cAMP-luciferase reporter cells, luminescence, 24 h; Potency, µM (titrated, usually from 38.3 µM), without a hit: at the highest dose activity change, negative = inhibition, most hits filed as inhibitors; actives 0.13% (n = 410,000); AID 624418, 2012;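 further: loss of luciferase light is scored as toxicity; potency means the concentration at half of the fitted maximal effect; on the % scale 0 is the no-effect control and ±100 the full control effect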
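Compound-treated cells are incubated 24 hr at 37 deg C under 5% CO2 after a 12 hour attachment period, then luciferase detection reagent is added and luminescence is measured following 12 min at room temperature; lowered signal indicates toxicity.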
GLP-1R inv ag – qHTS of GLP-1 Receptor Inverse Agonists (Inhibition Mode) | Potency, µM (highest dose often 38.3 µM), without a hit: top-dose activity change, negative = inhibition, usual class: inhibitors | Glucagon-like peptide 1 receptor (Homo sapiens), P43220 | actives 1.6% (n = 410,000) | HEK293 GLP-1R CRE-luciferase, luminescence, 24 h; GLP-1R form is constitutively active; further: potency means the concentration at half of the fitted maximal effect; on the % scale 0 is the no-effect control and ±100 the full control effect; nearly all actives have a fitted effect of over 55% in size
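Assay principle: reduced luminescence from a cAMP-responsive reporter in HEK293 cells co-expressing a constitutively active GLP-1R. Conditions: 24 hr compound incubation, 37 deg C, 5% CO2.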
* hit, by the source's call; i = inactive; ? = inconclusive; . = not tested or not shown; [ ] = dose if it differs, or a comment. Unless noted, the call rests on the fitted dose curve; in most records, active means well fitted curve in the direction sought with a large enough effect; inconclusive means small, poorly fitted or top-dose-only effect, or another doubt; inactive means no such curve, though single readings can be large; an effect the other way counts as inactive or inconclusive.

SMILES	GLP1R ag	TRHR PAM	PTHR1 agonist	TRHR agonist	GLP1R cytotox	GLP-1R inv ag
CC(C)OP(=O)(OC(C)C)C(NC(=O)c1ccccc1)C(N)=O (configuration not stated)	10%	-6	i	0	-4%	10%
CCOC(=O)/C(C#N)=C/c1cccc(C)c1	-6%	5	-8%	-1	5%	-5%
O=S(=O)(c1ccc(Cl)cc1)c1nc(-c2ccccc2F)oc1NCCCN1CCOCC1	-2%	-2	i	0	0%	22%
CSc1ccc(S(=O)(=O)N2c3ccccc3CC2C)cc1 (configuration not stated)	-4%	24	-62%	0	-7%	5µM*
O=C(CSc1nc2ccc(Cl)cc2[nH]1)N1CCN(C(=O)c2ccco2)CC1	4%	-7	-18%	0	-15%	13%
COc1ccc(CNC(=O)Nc2ccc(C)cc2C)cc1	-1%	0	i	0	-18%	1%
O=C1NC[C@@H](Cc2cccc3ccccc23)N(CC2(c3ccccc3)CC2)C1=O	-3%	2	-93%	0	3%	11µM*
CC(Oc1ccccc1Cl)C(=O)Nc1ccc(S(=O)(=O)N2CCCC2)cc1 (configuration not stated)	5%	34*	-19%	-1	-21%	?
CCn1cc(CN2CCCC(C(=O)c3ccc(-c4ccccc4)cc3)C2)cn1 (configuration not stated)	10%	1	-4%	0	-27%	8.9µM*
CCc1ccc(/C=N/NC(=O)c2nnn(-c3nonc3N)c2C(C)C)cc1	-2%	41*	-16%	25	-25%	-24%
Cc1ccc(NC(=O)CN(C)C(=O)COC(=O)COc2cc(C)cc(C)c2)cc1	3%	.	i	.	-20%	-2%
O=c1[nH]c(-[n+]2ccccc2)c(/C=N/NC([S-])=Nc2ccccc2)s1	-3%	3	-4%	56*	-3%	3%
CC(=O)c1ccc(OCCCC(=O)Nc2ccc(Cl)c(S(=O)(=O)N3CCOCC3)c2)cc1	2%	.	-47%	.	-7%	1%
COc1ccc(C(=O)NC(=S)Nc2ccccc2N2CCCCC2)cc1[N+](=O)[O-]	9%	2	i	1	?	1.1µM*
Cc1ccc(C(C)C)c(OCC(=O)Nc2ccc3c(c2)nc(CCN2CCCCC2)n3C)c1	17%	8	-4%	0	-16%	8.9µM*
Cc1ccc(S(=O)(=O)N2CCCCC2)cc1NC(=O)CCOc1ccccc1	9%	2	-16%	1	4%[1.53 µM]	?
Cc1onc(-c2ccccc2)c1C(=O)Nc1cccc(OC(C)C)c1	-4%	3	-11%[57.5 µM]	0	-8%	11µM*
Cn1c(NCCO)nc2c1c(=O)n(Cc1cccc(Cl)c1)c(=O)n2C	5%	6	29%	1	-3%	29%
CNc1sc(C(=O)c2ccc(F)cc2)c(N)c1-c1nc2ccccc2s1	10%	9	-5%[57.5 µM]	1	11µM*	0%
COc1ccc(C(=O)NCC(c2ccco2)N2CCc3ccccc3C2)c(OC)c1 (configuration not stated)	3%	.	i	.	-5%	?
CCC(C)n1c(SCc2ccc(C(C)(C)C)cc2)nc2ccsc2c1=O (configuration not stated)	.	-6	-2%	0	20%	1%
CCN(CC)c1ccc(/C=C(/C#N)c2nc3ccc(C)cc3[nH]2)c(OC(C)C)c1	10%	16	13%[57.5 µM]	83*	17%	-18%
Cc1cc(C)cc(N(CC(=O)Nc2cc(C)ccc2C)S(=O)(=O)c2c(C)[nH]c(=O)[nH]c2=O)c1	4%	-2	i	0	1%	-24%
CCOC(=O)CCCCC(=O)c1[nH]c(=O)[nH]c1CSc1nc2ccccc2[nH]1	-6%	9	i	-1	-9%	2%
CCCC1=Nc2cc(C(=O)NCc3ccccc3)ccc2Sc2ccccc21	.	1	i	2	-28%	4µM*
SMILES	GLP1R ag	TRHR PAM	PTHR1 agonist	TRHR agonist	GLP1R cytotox	GLP-1R inv ag
Cc1ccc(Nc2nc(NCc3ccco3)c3ccccc3n2)cc1	4%	4	-32%	2	?	2.5µM*
COc1ccc(O)c(C2Nc3ccccc3-n3c(-c4ccccc4)c4c(=O)n(C)c(=O)n(C)c4c32)c1 (configuration not stated)	.	0	-30%	0	21%	3%
CCCCCC1CCC(c2n[nH]c(=S)n2C)CC1 (configuration not stated)	8%	-4	i	-2	3.2µM*	?
Cc1ccccc1NC(=O)c1c(Cl)nc(C)c(Cl)c1C	2%	-8	i	0	-5%	-2%
Cc1cccc(N2CCN(S(=O)(=O)c3c(C)[nH]c(C)c3C(=O)N3CCCC3)CC2)c1C	2%	-3	21%	1	5%	?
Cc1ccc(C(=O)CCC(=O)OCC(=O)Nc2nnc(-c3ccccc3)o2)cc1	-3%	40*	i	0	-3%	15%
O=C1CCCCC1Sc1nnc(-c2ccc3c(c2)OCO3)o1 (configuration not stated)	-5%	0	-30%	0	-7%	3.2µM*
CCN(CC)c1ccc2cc(C(C)=O)c(=O)oc2c1	13%	-2	-5%	67*	i	61%
COc1cc(-c2nnc(SCC(=O)N(Cc3ccccc3)C(C)(C)C)o2)cc(OC)c1OC	5%	0	-4%[57.5 µM]	0	26%	?
COc1cccc(NC(=O)C(Cc2ccccc2)n2cccc2)c1 (configuration not stated)	5%	0	-6%	0	-5%	11µM*
CC(C)OP(=O)(OC(C)C)C(NC(=O)c1ccccc1Br)C(N)=O (configuration not stated)	0%	32*	i	-1	-10%	14%
Cc1ccccc1NS(=O)(=O)c1ccc2[nH]cc(C(=O)NC3CCCCC3)c(=O)c2c1	.	-4	-3%	0	-23%	10µM*
